Drawing on the supplement of paper PMC10849652, this text covers log2 fold change for 36 targets.

Of roughly 8,800 targets only a part is listed; those with a hit were picked by preference. About 0.5% of all pairs of compound and target were hits.

Chain of UniProt Q6N063 (Q6N063 whole entry, looked up): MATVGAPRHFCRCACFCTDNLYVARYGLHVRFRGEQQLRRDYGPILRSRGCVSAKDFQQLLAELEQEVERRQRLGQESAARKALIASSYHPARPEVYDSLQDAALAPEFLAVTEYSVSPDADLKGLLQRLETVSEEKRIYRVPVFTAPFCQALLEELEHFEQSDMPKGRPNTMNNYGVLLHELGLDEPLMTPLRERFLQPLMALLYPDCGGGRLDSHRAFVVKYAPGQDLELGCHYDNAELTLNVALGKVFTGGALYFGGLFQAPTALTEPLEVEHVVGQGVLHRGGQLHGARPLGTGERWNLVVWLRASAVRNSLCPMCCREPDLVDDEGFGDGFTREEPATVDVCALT
Chain of UniProt Q9BZD4 (Q9BZD4 whole entry, looked up): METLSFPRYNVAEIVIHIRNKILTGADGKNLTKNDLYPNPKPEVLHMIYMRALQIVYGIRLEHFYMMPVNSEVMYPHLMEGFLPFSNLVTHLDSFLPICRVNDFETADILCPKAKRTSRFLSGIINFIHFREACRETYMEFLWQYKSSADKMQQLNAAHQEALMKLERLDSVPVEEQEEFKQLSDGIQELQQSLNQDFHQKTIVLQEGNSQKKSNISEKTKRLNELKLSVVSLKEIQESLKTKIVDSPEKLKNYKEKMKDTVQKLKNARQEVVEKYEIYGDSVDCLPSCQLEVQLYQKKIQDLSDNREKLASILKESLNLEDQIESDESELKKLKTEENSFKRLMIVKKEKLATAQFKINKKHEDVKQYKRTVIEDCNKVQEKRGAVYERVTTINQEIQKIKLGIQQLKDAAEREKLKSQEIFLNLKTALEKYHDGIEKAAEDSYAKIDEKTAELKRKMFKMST
Chain of UniProt Q9NX02 (Q9NX02 whole entry, looked up): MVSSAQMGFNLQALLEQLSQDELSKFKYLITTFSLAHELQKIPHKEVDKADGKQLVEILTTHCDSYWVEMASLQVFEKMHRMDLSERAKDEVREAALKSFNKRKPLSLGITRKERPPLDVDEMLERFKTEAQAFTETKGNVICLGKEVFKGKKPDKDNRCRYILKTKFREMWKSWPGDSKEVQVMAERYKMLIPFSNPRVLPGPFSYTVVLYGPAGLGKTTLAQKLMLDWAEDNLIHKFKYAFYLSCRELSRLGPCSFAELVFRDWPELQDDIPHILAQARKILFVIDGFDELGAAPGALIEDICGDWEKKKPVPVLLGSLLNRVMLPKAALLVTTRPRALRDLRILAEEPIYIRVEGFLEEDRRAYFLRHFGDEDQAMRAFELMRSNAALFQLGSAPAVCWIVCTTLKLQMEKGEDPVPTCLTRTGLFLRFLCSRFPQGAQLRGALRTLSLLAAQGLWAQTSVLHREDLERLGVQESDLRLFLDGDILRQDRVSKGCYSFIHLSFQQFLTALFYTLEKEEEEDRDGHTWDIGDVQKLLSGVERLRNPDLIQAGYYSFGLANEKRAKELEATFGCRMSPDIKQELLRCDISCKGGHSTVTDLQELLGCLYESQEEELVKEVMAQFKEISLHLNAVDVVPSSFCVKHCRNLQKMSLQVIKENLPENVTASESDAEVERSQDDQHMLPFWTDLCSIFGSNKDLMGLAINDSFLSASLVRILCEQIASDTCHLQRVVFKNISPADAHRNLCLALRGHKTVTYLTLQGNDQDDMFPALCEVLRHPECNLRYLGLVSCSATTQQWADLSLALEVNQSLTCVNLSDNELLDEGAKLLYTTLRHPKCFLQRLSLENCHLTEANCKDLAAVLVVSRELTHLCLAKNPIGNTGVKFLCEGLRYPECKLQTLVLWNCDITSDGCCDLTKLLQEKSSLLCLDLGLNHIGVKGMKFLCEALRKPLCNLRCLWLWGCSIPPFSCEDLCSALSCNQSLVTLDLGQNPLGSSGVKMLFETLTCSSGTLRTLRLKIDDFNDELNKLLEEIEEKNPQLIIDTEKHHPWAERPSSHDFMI
Chain of UniProt Q9UFN0 (Q9UFN0 whole entry, looked up): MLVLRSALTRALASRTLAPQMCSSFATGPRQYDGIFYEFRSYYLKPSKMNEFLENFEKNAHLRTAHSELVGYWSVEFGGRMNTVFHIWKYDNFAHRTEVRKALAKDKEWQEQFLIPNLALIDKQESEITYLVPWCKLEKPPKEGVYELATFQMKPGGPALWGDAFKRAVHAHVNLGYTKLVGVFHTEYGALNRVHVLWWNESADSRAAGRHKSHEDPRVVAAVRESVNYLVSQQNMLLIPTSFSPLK
Chain of UniProt Q9Y217 (Q9Y217 whole entry, looked up): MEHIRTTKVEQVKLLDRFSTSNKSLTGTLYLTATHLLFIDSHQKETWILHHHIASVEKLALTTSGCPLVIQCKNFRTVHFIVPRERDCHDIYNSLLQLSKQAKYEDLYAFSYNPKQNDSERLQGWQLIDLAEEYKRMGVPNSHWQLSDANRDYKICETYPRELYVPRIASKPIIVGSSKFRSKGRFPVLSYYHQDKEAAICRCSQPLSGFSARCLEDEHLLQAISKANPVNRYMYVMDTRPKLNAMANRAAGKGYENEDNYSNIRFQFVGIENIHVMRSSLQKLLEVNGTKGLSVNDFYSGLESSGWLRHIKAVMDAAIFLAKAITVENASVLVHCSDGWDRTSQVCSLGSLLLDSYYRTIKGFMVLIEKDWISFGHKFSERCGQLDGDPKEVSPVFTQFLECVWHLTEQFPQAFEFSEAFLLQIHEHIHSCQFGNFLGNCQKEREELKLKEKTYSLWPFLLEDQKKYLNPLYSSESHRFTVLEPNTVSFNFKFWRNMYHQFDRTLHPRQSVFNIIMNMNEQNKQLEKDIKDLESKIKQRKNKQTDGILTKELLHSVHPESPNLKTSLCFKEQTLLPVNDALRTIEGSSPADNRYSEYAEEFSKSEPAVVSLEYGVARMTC
Chain of UniProt P30419 (P30419 whole entry, looked up): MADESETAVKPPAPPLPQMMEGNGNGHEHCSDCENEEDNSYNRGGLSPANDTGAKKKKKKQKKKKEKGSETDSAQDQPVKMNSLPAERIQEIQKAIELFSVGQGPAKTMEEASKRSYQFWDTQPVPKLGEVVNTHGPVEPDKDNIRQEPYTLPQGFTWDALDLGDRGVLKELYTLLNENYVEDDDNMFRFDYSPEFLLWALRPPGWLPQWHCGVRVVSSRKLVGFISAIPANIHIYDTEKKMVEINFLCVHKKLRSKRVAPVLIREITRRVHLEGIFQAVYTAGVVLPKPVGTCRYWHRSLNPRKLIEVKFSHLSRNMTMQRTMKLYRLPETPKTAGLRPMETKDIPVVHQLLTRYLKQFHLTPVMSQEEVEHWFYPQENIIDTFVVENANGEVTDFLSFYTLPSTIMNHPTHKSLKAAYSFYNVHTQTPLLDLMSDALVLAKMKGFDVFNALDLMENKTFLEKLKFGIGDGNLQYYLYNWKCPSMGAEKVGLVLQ
Chain of UniProt Q9Y6C9 (Q9Y6C9 whole entry, looked up): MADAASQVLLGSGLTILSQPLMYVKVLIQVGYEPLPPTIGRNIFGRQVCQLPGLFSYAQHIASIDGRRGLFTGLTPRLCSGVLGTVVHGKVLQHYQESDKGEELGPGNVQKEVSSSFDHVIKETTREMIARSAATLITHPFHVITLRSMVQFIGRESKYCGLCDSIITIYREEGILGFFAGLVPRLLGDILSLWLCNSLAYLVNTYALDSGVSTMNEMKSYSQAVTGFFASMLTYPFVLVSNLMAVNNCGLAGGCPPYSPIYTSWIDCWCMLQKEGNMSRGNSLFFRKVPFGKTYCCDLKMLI
Chain of UniProt Q8TD19 (Q8TD19 whole entry, looked up): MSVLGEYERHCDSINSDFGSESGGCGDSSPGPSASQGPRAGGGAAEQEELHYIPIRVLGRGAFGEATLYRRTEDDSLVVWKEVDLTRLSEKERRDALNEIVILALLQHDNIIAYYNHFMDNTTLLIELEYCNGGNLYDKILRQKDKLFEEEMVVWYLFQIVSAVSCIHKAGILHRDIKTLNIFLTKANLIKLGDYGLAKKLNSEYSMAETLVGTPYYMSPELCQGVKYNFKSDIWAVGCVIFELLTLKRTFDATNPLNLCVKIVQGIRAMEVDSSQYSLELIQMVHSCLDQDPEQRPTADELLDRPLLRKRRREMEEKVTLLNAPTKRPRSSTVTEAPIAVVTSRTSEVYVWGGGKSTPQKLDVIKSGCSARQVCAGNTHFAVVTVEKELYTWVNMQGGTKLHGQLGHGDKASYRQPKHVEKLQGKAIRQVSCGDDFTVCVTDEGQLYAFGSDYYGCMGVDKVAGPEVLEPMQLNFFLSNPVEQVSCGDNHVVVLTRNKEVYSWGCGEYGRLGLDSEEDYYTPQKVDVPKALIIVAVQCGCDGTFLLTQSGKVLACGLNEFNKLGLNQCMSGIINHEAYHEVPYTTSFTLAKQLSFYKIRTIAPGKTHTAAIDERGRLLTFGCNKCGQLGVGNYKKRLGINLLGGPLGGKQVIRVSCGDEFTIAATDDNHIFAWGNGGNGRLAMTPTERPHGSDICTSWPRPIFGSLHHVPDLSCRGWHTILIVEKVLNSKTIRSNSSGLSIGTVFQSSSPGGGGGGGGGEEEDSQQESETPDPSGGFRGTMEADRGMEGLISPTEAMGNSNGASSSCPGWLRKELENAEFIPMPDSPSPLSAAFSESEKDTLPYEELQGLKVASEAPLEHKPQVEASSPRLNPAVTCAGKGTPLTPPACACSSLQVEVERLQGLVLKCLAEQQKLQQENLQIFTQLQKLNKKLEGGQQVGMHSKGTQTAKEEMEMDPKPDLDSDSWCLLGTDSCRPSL
Chain of UniProt Q9BYG3 (Q9BYG3 whole entry, looked up): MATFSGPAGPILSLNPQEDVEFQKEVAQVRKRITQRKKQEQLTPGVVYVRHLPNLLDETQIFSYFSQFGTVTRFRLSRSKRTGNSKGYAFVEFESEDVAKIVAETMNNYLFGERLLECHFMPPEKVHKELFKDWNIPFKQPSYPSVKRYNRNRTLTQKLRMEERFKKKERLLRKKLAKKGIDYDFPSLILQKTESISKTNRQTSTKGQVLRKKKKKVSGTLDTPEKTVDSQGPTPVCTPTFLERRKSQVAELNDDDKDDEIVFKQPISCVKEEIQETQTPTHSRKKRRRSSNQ
Chain of UniProt Q9NZJ9 (Q9NZJ9 whole entry, looked up): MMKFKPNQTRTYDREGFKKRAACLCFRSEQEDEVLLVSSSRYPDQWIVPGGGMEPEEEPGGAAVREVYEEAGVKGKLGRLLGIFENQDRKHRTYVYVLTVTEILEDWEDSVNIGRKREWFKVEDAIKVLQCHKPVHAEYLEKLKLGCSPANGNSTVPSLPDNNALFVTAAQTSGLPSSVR

Compound in the assay: C1=CC(=CC=C1C2=NC3=C(N2)C=C(C=C3)C(=O)N)OC4=CC=C(C=C4)Cl
Kind of assay: log2 fold change, soluble protein after heating vs DMSO (PISA); higher = thermal stabilisation; K562 lysate, 10 uM; active = over 0.2 and 3.5 SD of the protein, either way, in both replicates (recomputed). Put shortly: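 Log-two fold change in thermal stability relative to solvent controls is reported from duplicates. For each sample, crude K562 extract from dounce-homogenised pellets in PBS pH 7.4 with 1 mM MgCl2, at 1 mg/mL protein, was treated with 10 μM compound for 30 min. Aliquots heated for 3 min across 48°C-58°C were pooled, brought to 0.5% NP-40 at 4°C and cleared at 21,000xg for 90 min. The supernatant was quantified by TMTpro 16plex LC-MS/MS with channel sums equalised.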
On to NUP93 (UniProt Q8N1F7), for which the log2 fold change was -0.042 (inactive).
For PANK4 (UniProt Q9NVE7), the log2 fold change was 0.003 (inactive).
Regarding NIPSNAP3A (UniProt Q9UFN0), the log2 fold change was 0.062 (inactive).
The value for OSBP2 (UniProt Q969R2) was 0.08 (inactive).
For MTCH2 (UniProt Q9Y6C9), the log2 fold change is -0.081 (inactive).
On to NUP160 (UniProt Q12769), for which the log2 fold change was -0.033 (inactive).
NEK7 (UniProt Q8TDX7): the log2 fold change was -0.083 (inactive).
Under NLRP2 (UniProt Q9NX02) stands -0.002 (inactive); under NUMB (UniProt P49757), 0.044 (inactive).
Consider NEK9 (UniProt Q8TD19), for which the log2 fold change is -0.028 (inactive).
Under MSH6 (UniProt P52701) stands -0.023 (inactive).
The value for NIFK (UniProt Q9BYG3) was -0.01 (inactive); that for OGFOD2 (UniProt Q6N063) was -0.093 (inactive); that for NFATC1 (UniProt O95644) was 0.045 (inactive).
As to NFIC (UniProt P08651), the log2 fold change is -0.044 (inactive).
Under OARD1 (UniProt Q9Y530) stands 0.008 (inactive).
As for NOB1 (UniProt Q9ULX3), the log2 fold change is 0.012 (inactive).
Turning to NARS2 (UniProt Q96I59), the log2 fold change was -0.045 (inactive).
The value for NUP188 (UniProt Q5SRE5) was -0.01 (inactive).
Regarding NFKBIE (UniProt O00221), the log2 fold change was -0.117 (inactive).
Under NNT (UniProt Q13423) stands -0.014 (inactive); under ORC5 (UniProt O43913), -0.017 (inactive); under MYO1D (UniProt O94832), -0.022 (inactive).
Under OTUD7B (UniProt Q6GQQ9) stands 0.075 (inactive); under NUF2 (UniProt Q9BZD4), -0.012 (inactive).
The value for PBK (UniProt Q96KB5) was -0.044 (inactive); that for NUDT4 (UniProt Q9NZJ9) was -0.022 (inactive).
In the case of MYD88 isoform 6 (UniProt Q99836), the log2 fold change is -0.011 (inactive).
Under MRPL53 (UniProt Q96EL3) stands 0.042 (inactive); under MTMR6 (UniProt Q9Y217), 0.002 (inactive).
With NELFCD (UniProt Q8IXH7), the log2 fold change is 0.007 (inactive).
Under NPLOC4 isoform 2 (UniProt Q8TAT6) stands -0.004 (inactive); under NCOR2 (UniProt C9J0Q5), 0.04 (inactive).
Under NUDT5 (UniProt Q9UKK9) stands 0.046 (inactive); under NMT1 (UniProt P30419), 0.15 (inactive).
Under PARD3 (UniProt Q8TEW0) stands 0.051 (inactive).
